# Assay results: ChEMBL document CHEMBL1961873, “Compounds: GSK PKIS; Assays: Nanosyn kinase panel” (2012)
# “And” between values parts separate entries of the source, which are not always exact repeats. Identical values can stand only once.
# Key:
# [1] = molecular target: RAC-alpha serine/threonine-protein kinase (Homo sapiens) (UniProt P31749); details: at 0.1 µM
# [2] = molecular target: RAC-alpha serine/threonine-protein kinase (Homo sapiens) (UniProt P31749); details: at 1 µM
# [3] = molecular target: RAC-beta serine/threonine-protein kinase (Homo sapiens) (UniProt P31751); details: at 0.1 µM
# [4] = molecular target: RAC-beta serine/threonine-protein kinase (Homo sapiens) (UniProt P31751); details: at 1 µM
# [5] = molecular target: RAC-gamma serine/threonine-protein kinase (Homo sapiens) (UniProt Q9Y243); details: at 0.1 µM
# [6] = molecular target: RAC-gamma serine/threonine-protein kinase (Homo sapiens) (UniProt Q9Y243); details: at 1 µM
# [7] = molecular target: G protein-coupled receptor kinase 6 (Homo sapiens) (UniProt P43250); details: at 0.1 µM
# [8] = molecular target: G protein-coupled receptor kinase 6 (Homo sapiens) (UniProt P43250); details: at 1 µM
# [9] = molecular target: T1, Rhodopsin kinase GRK7 (Homo sapiens) (UniProt Q8WTQ7); details: at 0.1 µM
# T1 sequence (whole entry): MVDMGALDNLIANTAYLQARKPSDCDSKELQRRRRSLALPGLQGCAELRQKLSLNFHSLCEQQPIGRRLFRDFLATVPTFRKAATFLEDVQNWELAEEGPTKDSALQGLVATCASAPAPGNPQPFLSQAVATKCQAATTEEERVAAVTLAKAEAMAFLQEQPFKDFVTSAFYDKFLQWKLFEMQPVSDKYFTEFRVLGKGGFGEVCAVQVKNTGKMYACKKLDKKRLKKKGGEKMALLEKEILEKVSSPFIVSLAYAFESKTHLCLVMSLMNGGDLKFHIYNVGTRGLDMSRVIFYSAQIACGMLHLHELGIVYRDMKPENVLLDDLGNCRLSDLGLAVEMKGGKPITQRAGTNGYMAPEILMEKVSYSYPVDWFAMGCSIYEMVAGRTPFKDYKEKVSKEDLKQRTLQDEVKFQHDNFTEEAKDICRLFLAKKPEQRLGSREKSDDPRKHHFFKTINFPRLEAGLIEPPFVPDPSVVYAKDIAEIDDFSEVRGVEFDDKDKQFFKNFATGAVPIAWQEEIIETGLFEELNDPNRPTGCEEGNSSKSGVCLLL
# [10] = molecular target: T1, Rhodopsin kinase GRK7 (Homo sapiens); details: at 1 µM
# [11] = molecular target: Serine/threonine-protein kinase MRCK alpha (Homo sapiens) (UniProt Q5VT25); details: at 0.1 µM
# Serine/threonine-protein kinase MRCK alpha (Homo sapiens), sequence (Q5VT25 whole entry): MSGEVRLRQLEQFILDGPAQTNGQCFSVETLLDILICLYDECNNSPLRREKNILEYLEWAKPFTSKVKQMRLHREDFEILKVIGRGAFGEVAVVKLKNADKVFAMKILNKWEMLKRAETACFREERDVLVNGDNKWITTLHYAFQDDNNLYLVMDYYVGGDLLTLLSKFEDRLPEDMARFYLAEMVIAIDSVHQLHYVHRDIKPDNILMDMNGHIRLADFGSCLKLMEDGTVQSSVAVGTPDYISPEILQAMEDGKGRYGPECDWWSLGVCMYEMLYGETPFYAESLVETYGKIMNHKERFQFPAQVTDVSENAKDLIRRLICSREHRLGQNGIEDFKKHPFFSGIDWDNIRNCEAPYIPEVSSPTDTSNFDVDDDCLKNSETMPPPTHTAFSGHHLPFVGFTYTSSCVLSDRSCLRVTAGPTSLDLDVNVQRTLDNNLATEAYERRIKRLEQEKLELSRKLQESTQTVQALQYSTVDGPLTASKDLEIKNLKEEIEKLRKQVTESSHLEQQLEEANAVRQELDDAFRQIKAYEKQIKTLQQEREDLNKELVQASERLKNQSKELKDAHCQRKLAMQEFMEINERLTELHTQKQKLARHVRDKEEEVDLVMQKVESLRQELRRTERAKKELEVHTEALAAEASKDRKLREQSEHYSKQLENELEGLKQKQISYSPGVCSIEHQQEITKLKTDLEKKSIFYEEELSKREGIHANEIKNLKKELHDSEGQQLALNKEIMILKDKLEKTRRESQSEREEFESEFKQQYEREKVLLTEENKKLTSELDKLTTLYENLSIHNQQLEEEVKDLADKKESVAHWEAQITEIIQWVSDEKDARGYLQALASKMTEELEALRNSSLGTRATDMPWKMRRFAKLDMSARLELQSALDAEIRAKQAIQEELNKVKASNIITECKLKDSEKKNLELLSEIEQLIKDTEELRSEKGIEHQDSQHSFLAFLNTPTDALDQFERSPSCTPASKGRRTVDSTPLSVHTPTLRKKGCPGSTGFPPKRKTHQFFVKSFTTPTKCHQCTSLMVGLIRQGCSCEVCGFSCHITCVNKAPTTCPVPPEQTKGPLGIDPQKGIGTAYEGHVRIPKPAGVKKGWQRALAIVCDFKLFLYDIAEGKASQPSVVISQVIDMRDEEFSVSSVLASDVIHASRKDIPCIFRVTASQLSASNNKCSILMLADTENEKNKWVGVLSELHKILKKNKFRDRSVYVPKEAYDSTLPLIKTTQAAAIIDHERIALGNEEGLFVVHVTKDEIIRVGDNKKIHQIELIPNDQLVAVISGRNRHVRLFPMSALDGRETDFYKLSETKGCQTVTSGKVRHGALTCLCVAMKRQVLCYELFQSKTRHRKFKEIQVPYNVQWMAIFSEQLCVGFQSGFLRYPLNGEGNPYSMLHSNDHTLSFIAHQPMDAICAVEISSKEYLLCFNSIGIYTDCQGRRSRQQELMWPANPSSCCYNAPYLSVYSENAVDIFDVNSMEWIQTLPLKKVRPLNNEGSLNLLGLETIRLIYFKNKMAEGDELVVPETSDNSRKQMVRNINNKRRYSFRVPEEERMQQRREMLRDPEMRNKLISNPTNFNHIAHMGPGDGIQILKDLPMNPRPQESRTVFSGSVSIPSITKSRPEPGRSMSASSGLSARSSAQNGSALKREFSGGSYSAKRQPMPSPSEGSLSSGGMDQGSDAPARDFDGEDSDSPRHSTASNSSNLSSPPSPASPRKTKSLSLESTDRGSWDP
# [12] = molecular target: Serine/threonine-protein kinase MRCK alpha (Homo sapiens) (UniProt Q5VT25); details: at 1 µM
# [13] = molecular target: Serine/threonine-protein kinase MRCK beta (Homo sapiens) (UniProt Q9Y5S2); details: at 0.1 µM
# Serine/threonine-protein kinase MRCK beta (Homo sapiens), sequence (Q9Y5S2 whole entry): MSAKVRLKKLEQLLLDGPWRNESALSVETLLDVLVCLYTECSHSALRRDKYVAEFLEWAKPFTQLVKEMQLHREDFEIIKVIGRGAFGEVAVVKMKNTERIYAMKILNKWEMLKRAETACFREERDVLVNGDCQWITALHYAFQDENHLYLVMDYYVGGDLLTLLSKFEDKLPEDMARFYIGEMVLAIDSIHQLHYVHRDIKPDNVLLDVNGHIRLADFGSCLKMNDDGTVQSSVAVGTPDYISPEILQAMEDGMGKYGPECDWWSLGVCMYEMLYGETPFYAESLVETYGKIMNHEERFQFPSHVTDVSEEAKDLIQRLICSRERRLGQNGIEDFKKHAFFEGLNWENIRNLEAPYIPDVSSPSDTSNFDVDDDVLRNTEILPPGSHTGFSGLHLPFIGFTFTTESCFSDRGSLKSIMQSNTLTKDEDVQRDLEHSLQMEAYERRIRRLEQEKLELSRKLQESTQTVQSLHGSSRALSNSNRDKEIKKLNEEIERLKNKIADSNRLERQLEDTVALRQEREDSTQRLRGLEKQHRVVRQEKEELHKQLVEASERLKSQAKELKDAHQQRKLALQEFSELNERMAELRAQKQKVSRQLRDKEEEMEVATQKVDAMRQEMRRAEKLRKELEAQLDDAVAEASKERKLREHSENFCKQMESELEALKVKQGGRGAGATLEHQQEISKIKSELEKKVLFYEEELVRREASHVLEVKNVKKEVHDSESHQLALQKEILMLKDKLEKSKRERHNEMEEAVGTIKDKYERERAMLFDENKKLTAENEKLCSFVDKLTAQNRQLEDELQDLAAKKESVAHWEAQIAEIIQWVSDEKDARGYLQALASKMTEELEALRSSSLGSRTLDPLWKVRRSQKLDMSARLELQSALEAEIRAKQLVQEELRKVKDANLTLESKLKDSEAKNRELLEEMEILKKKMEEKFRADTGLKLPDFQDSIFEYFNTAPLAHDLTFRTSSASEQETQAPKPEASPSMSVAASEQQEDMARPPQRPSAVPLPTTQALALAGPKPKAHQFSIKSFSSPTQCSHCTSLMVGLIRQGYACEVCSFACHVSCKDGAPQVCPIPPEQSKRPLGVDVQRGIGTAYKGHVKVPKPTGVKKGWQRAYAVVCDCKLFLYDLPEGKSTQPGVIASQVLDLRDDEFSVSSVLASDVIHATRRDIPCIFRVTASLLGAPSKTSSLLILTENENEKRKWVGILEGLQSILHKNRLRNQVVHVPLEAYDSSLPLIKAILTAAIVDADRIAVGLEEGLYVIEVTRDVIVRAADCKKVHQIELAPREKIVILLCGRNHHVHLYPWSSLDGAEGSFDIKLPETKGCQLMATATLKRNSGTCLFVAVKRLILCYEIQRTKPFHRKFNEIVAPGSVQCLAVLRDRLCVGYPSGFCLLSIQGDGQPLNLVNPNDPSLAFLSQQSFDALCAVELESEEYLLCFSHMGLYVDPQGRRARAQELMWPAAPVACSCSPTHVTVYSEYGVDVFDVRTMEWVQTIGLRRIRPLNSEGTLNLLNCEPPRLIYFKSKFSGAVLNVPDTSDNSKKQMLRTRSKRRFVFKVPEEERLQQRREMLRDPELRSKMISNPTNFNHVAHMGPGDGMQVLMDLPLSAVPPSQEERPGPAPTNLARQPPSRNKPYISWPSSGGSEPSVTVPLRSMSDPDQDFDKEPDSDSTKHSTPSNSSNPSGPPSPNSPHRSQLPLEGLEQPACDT
# [14] = molecular target: Serine/threonine-protein kinase MRCK beta (Homo sapiens) (UniProt Q9Y5S2); details: at 1 µM
# [15] = molecular target: Ribosomal protein S6 kinase alpha-5 (Homo sapiens) (UniProt O75582); details: at 0.1 µM
# [16] = molecular target: Ribosomal protein S6 kinase alpha-5 (Homo sapiens) (UniProt O75582); details: at 1 µM
# [17] = molecular target: Ribosomal protein S6 kinase alpha-4 (Homo sapiens) (UniProt O75676); details: at 0.1 µM
# Ribosomal protein S6 kinase alpha-4 (Homo sapiens), sequence (O75676 whole entry, looked up): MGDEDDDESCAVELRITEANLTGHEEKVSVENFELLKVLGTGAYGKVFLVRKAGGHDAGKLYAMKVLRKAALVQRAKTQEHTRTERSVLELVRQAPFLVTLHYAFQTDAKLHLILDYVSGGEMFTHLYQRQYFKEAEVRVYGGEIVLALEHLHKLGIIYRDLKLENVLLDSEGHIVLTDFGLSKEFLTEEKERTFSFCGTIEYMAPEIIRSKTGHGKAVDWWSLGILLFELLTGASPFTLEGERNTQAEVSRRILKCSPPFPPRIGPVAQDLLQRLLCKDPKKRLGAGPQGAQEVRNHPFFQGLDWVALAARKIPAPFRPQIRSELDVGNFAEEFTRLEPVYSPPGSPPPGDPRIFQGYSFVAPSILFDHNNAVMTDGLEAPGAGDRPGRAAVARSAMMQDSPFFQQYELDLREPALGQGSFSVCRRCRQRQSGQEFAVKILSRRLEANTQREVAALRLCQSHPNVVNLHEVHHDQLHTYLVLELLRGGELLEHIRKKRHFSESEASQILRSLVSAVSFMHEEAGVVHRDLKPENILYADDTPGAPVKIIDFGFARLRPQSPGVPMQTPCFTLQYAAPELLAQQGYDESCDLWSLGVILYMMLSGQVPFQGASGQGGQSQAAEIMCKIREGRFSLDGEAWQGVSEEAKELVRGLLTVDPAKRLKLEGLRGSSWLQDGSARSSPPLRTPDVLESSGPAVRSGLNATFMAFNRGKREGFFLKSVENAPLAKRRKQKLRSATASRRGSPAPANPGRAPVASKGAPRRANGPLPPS
# [18] = molecular target: Ribosomal protein S6 kinase alpha-4 (Homo sapiens) (UniProt O75676); details: at 1 µM
# [19] = molecular target: Ribosomal protein S6 kinase beta-1 (Homo sapiens) (UniProt P23443); details: at 0.1 µM
# Ribosomal protein S6 kinase beta-1 (Homo sapiens), sequence (P23443 whole entry, looked up): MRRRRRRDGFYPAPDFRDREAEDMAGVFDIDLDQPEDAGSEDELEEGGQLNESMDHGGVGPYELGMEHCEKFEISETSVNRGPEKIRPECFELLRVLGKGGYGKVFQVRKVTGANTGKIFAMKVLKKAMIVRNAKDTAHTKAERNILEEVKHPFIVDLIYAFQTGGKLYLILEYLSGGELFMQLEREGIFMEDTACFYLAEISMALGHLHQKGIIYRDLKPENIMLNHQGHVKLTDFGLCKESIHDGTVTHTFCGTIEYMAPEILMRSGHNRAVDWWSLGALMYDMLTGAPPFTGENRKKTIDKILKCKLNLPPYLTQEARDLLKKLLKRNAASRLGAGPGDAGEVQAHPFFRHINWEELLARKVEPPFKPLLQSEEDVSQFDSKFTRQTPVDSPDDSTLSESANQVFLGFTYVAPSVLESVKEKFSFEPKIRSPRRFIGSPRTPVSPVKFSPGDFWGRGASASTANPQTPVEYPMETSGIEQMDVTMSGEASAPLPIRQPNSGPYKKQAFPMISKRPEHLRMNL
# [20] = molecular target: Ribosomal protein S6 kinase beta-1 (Homo sapiens) (UniProt P23443); details: at 1 µM
Compound,inhibition [1],inhibition [2],inhibition [3],inhibition [4],inhibition [5],inhibition [6],inhibition [7],inhibition [8],inhibition [9],inhibition [10],inhibition [11],inhibition [12],inhibition [13],inhibition [14],inhibition [15],inhibition [16],inhibition [17],inhibition [18],inhibition [19],inhibition [20]
FC(F)(F)CNc1nccc(-c2cnn3ncccc23)n1,0.05%,0.65%,1.43%,0.42%,0.5%,1.33%,-2.66%,-0.41%,3.21%,0.87%,-2.84%,-3.89%,-0.09%,-0.68%,1.98%,1.09%,2.33%,1.58%,0.49%,0.86%
CS(=O)(=O)CCNCc1ccc(-c2ccc3ncnc(Nc4ccc(OCc5ccccc5)cc4)c3c2)o1,0.6%,0.62%,0.5%,1.64%,0.25%,2%,3.01%,3.33%,4.51%,4.87%,-0.82%,-2.61%,0.05%,1.22%,1.86%,0.66%,3.06%,2.56%,1.52%,2.62%
Cc1cc(O)cc(C)c1/C=C/c1cncc(C(N)=O)c1,0.41%,1.41%,1.8%,1.63%,1.06%,1.18%,2.81%,0.48%,0.88%,-1.37%,0.25%,0.43%,1.39%,1.02%,1.68%,2.9%,1.67%,2.18%,1.07%,0.31%
O=C(O[C@H]1CN[C@H](C#Cc2cc3ncnc(Nc4ccc(OCc5cccc(F)c5)c(Cl)c4)c3s2)C1)N1CCOCC1,0.61%,0.67%,2.23%,2.72%,1.68%,1.6%,9.5%,13.6%,5.62%,16%,-0.44%,0.92%,0.34%,0.26%,-0.86%,0.41%,2.64%,4.39%,1.72%,2.85%
OCCCNc1nccc(-c2c(-c3ccc(F)cc3)nn3cc(C(F)(F)F)ccc23)n1,0.44%,0.71%,1.9%,0.18%,0.6%,0%,1.18%,-2.71%,-0.28%,-8.21%,0.26%,-1.54%,0.31%,1.86%,4.64%,4.76%,2.6%,5.75%,3.2%,2.94%
CCS(=O)(=O)c1ccc(OC)c(Nc2ncc(-c3cccc(C(C)=O)c3)o2)c1,0.68%,0.26%,0.96%,2.41%,1.01%,1.05%,3.78%,10.8%,4.52%,4.18%,-0.63%,3.28%,-1.42%,-0.03%,2.8%,4.68%,0.6%,2.7%,1.32%,2.57%
N#Cc1ccc2c(-c3ccnc(NC4CC4)n3)c(-c3ccc(F)cc3)nn2c1,0.77%,-0.12%,0.14%,0.78%,0.56%,2.99%,1.67%,2.24%,4.35%,1.98%,0.79%,0.87%,0.13%,0.52%,0.77%,-0.33%,0.92%,-0.56%,0.06%,-0.85%
CCS(=O)(=O)c1ccc(OC)c(Nc2ncc(-c3cccc(F)c3)o2)c1,0.91%,0.05%,0.44%,3.48%,2.02%,8.05%,4.17%,2.93%,9.79%,3.77%,4.37%,2.99%,0.15%,0.78%,5.29%,7.75%,4.36%,5.01%,2.77%,5.19%
Nc1ncnc2occ(-c3ccc(NC(=O)Nc4cc(C(F)(F)F)ccc4F)cc3)c12,0.73% and -2.6%,0.58% and -1.87%,1.35% and -1.97%,0.45% and -2.44%,1.41% and -1.65%,1.58% and 0.37%,0.64% and -1.58%,-4.06% and -1.29%,0.46% and 3.18%,-5.44% and -7.01%,0.43%,-0.27% and 0.62%,0.53% and -0.08%,0.77% and -0.99%,5.58% and -0.86%,23.9% and 10.9%,3.23% and -1.15%,19.7% and 6.99%,28.2% and 17.1%,77.4% and 70.2%
CC1=C(C(=O)Nc2ccc3[nH]nc(C)c3c2)C(c2ccc(C(F)(F)F)cc2)CC(=O)N1 (stereo not given),1.17%,1.18%,0.84%,1.11%,0.54%,2.53%,3.68%,14.7%,0.8%,-5%,1.9%,17.1%,5.5%,37.4%,6.02%,28.8%,1.31%,11.5%,1.6%,9.4%
CN(C)CCNC(=O)Nc1ccc(N(C)c2ccnc(Nc3ccc(CS(C)(=O)=O)cc3)n2)cc1,1.23%,0.77%,1.42%,0.96%,1.47%,1.13%,2.73%,-0.52%,3.11%,-0.51%,-0.24%,-0.69%,1.09%,2.25%,3.26%,3.31%,3.22%,4.32%,1.72%,1.94%
CNC(=O)c1ncccc1Nc1nc(Nc2cc3c(cc2OC)CCCN3C(=O)CN(C)C)nc2[nH]ccc12,1.11%,1.38%,2.81%,2.14%,2.74%,1.71%,14.5%,56.7%,16.9%,50.4%,-0.11%,2.88%,1.2%,2.41%,3.81%,3.98%,2.93%,5.8%,2.79%,3.62%
COc1cccc(Nc2nccc(-c3cnn4ncccc34)n2)c1,1.34%,0.43%,1.17%,0.61%,1.46%,-0.03%,4.14%,0.06%,1.07%,-2.16%,0.93%,-0.24%,-1.65%,-1.51%,1.02%,4.32%,1.62%,10.5%,2.02%,3.93%
